Hits are enriched below; roughly 5.1% of the tested compounds scored in any of these assays.
S1P3 antagonist: S1P3 (human) receptor antagonism. Q99500. CHO S1P3 NFAT-BLA reporter, FRET fluorescence, antagonist mode. inhibition, % at 4.98 µM. 170,000 compounds, 0.27% hits;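 active = inhibition above the plate cutoff, the mean inhibition of test wells on that plate plus 3 SD, cut at about 28% in these data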;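 also: cells challenged with S1P at its EC80 of 0.8 µM; blue over green emission ratio from cleaved BLA substrate after 4 h stimulation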
RAM network inh: yeast RAM network inhibition; S. cerevisiae dse1pr::URA3 reporter, 5-FOA growth OD615, 2 d; analog-sensitive cbk1-as2 kinase mutant strain; inhibition, % at 50 µM; 190,000 compounds, 1.8% hits; AID 868;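 active = inhibition above a set limit, 3 SD over mean compound inhibition, cut at about 8.4% in these data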;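 also: inhibition rescues growth on 5-FOA so higher OD means more RAM inhibition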
S1P4 antag: antagonists of human S1P4 receptor. O95977. S1P4-expressing cells, antagonist mode, reporter read-out. inhibition, % at 4.98 µM. 220,000 compounds, 0.26% hits; in the data active = inhibition above about 29%
ROMK mod: human ROMK K+ channel modulation, primary screen; B-score at 10 µM; Tet-inducible ROMK, thallium flux fluorescence; actives lie on both sides; P48048; 130,000 compounds, 2% hits; AID 1918;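 active = signal ratio slope over the read window, or its plate-corrected B-score, at least 3 SD from the plate mean, either direction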;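 also: B-score of the F/F0 ratio slope over 7 to 12 s after thallium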
S1P4 ag: agonists of human S1P4 receptor; S1P4-expressing cell line, agonist reporter assay; 220,000 compounds, 0.35% hits; activation, % at 4.98 µM; AID 1509; in the data active = activation above about 11%
KCC2 mod: modulators of human KCC2 chloride dependent transport. 190,000 compounds, 2.2% hits. Q9H2X9. B-score of Tl+ flux slope (higher = more flux/activation; lower = inhibition) at 10 µM. KCC2 cells, thallium flux FluoZin-2 fluorescence. AID 1456;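 active = thallium flux slope and its plate-corrected score both differing from the plate sample mean at a set confidence after two filtering rounds, in either direction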;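 also: slope of fluorescence scaled to starting intensity during 10 to 20 s after thallium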
RAM efflux-def: RAM network inhibitors in efflux-deficient yeast; shares compounds with RAM network inh; S. cerevisiae efflux-deficient reporter strain, 5-FOA growth OD615, 2 days; max inhibition, %; 1,200 tested, under 10 active; AID 1305; call rule not given here
KCC2 secondary: KCC2 (human) modulation, secondary assay | shares compounds with KCC2 mod | HEK293-KCC2, thallium flux, FluoZin2 fluorescence; hits give high values | normalised thallium flux (F/F0 slope) at 10 µM | 3,700 compounds, 15% hits | AID 1713;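 active = thallium flux slope above the same plate's solvent-only control mean plus 3 SD; inconclusive = the two replicate wells disagree; inactive = no significant difference from solvent-only control wells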
KCC2 bumet counter: bumetanide-insensitive thallium flux in KCC2 cells with ouabain, counter-screen; shares compounds with KCC2 mod; HEK293-KCC2 + bumetanide/ouabain, thallium flux FluoZin2; hits give high values; normalized thallium flux at 10 µM; 3,700 compounds, 49% hits;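 active = thallium entry rate above the same plate's blocked-transporter control wells by more than 3 SD; inconclusive = the two repeat wells disagree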;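 also: raw slope of fluorescence over initial fluorescence between 10 and 20 s after thallium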
KCC2 sec2: KCC2 (human) modulation, second secondary assay. shares compounds with KCC2 mod. HEK293-KCC2, thallium flux FluoZin2 fluorescence; actives lie on both sides; F/F0 rise rate, 10–20 s post-thallium. normalized thallium flux at 10 µM. 3,700 compounds, 23% hits. AID 1715;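 active = thallium flux slope more than 3 SD above or below the plate's solvent-only control mean, mostly below; inconclusive = the two repeat wells disagreed; inactive = no significant shift from solvent-only controls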
HEK293 Tl flux: parental HEK flux effect, counter-screen | shares compounds with KCC2 mod | HEK293 parental cells, thallium flux FluoZin2, ouabain; baseline-ratio fluorescence slope, 10–20 s after thallium | thallium flux rate (normalised fluorescence) at 10 µM | 3,700 compounds, 46% hits | AID 1716;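 active = thallium flux rate significantly above the same plate's solvent-only control wells, beyond their mean plus 3 SD; inconclusive = the two replicate wells gave conflicting results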
KCC2 ouabain: confirmation of human KCC2 modulators with ouabain | shares compounds with KCC2 mod | HEK293-KCC2, thallium flux FluoZin2 fluorescence; bidirectional: low = inhibitor, high = activator | raw Tl+ flux slope (below DMSO = inhibition, above = activation) at 10 µM | 3,700 compounds, 48% hits | AID 1717;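 active = thallium flux slope beyond 3 SD from same-plate DMSO control mean in most replicates, usually higher, sometimes lower; inconclusive = repeat tests gave conflicting results; inactive = no significant difference from controls in most replicates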;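 also: slope of initial-normalized fluorescence between seconds 10 and 20 after thallium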
HEK counter2: acts in parental HEK cells, second KCC2 counter-screen | shares compounds with KCC2 mod | HEK293 parental, thallium flux FluoZin-2 fluorescence slope | thallium flux slope at 10 µM | 3,700 compounds, 33% hits | AID 1718;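 active = thallium flux slope above the same plate's solvent-control mean plus 3 SD in both duplicate wells; inconclusive = duplicate wells that disagreed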;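 also: run without ouabain in cells lacking the KCC2 cotransporter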
Numbers stand for hits; – = inactive; ? = inconclusive; · = no result given.

SMILES | S1P3 antagonist | RAM network inh | S1P4 antag | ROMK mod | S1P4 ag | KCC2 mod | RAM efflux-def | others
Cc1cc(Oc2ccc(Cl)cc2)nc(-c2ccccc2O)n1 | · | 14 | – | – | – | – | –
FC(F)(F)c1cccc(OCCN2CCN(Cc3ccccc3)CC2)c1 | – | – | – | – | – | – | ·
COc1cc(NC(=S)N2CCCCC2C)c(OC)cc1Cl (stereo unspecified) | – | – | – | – | – | – | ·
Cc1cc(NC(=O)c2ccccc2F)n(-c2nc3ccccc3[nH]2)n1 | – | – | – | – | – | – | ·
O=C(Cc1ccccc1)Nc1cccc(-c2nnc(-c3ccco3)o2)c1 | · | – | – | – | – | – | · | KCC2 secondary=–;KCC2 bumet counter=–;KCC2 sec2=–;HEK293 Tl flux=–;KCC2 ouabain=?;HEK counter2=–
O=C(CN(Cc1ccccc1F)S(=O)(=O)c1ccc(Cl)cc1)NCCC1=CCCCC1 | · | 12.2 | – | – | – | – | –
COc1ccc(-c2csc(/C(C#N)=C\c3cccc([N+](=O)[O-])c3)n2)cc1 | – | – | – | · | – | – | ·
C/C(=N\NC(=S)NCc1ccccc1)c1ccc(C(C)(C)C)cc1 | – | 11 | – | – | – | – | –
Cc1ccc(S(=O)(=O)N2CCN(C(=O)C3COc4ccccc4O3)CC2)cc1C (stereo unspecified) | – | 17.1 | – | · | – | · | –
O=C(N[C@H](C(=O)O)c1ccccc1)C1CCC(Cn2cnc3ccccc3c2=O)CC1 (stereo partly specified) | – | · | – | · | – | – | ·
O=C(CCc1ccc(CCC(=O)c2cccs2)s1)c1cccs1 | – | 16.7 | – | · | – | – | –
CCOC(=O)c1c(NC(=O)COC(=O)CCS(=O)(=O)c2ccc(C)cc2)sc(C)c1C | – | 14 | – | · | – | – | –
O=C1CCC(/C=C/c2ccccc2)=NN1Cc1ccccc1Cl | · | 23.1 | – | – | – | · | –
Brc1ccccc1-c1nnc2sc(Cc3ccccc3)nn12 | – | 33.4 | – | · | – | -4.05 | – | KCC2 secondary=–;KCC2 bumet counter=–;KCC2 sec2=?;HEK293 Tl flux=?;KCC2 ouabain=0.0129;HEK counter2=–
NNc1cc([N+](=O)[O-])cc2c1C(=O)N(Cc1ccccc1)S2=O (stereo unspecified) | – | – | – | – | – | – | ·
CCOC(=O)C1CCN(C(=O)COc2ccc(Br)cc2Br)CC1 | – | – | – | – | – | – | ·
COc1ccc(CCNC(=O)C(NS(=O)(=O)c2ccc3c(c2)CCN3C(C)=O)C(C)C)cc1OC (stereo unspecified) | – | – | – | – | – | – | ·
O=C(NC1CCCCCC1)C1c2ccccc2C(=O)N1Cc1cccnc1 (stereo unspecified) | – | – | – | · | – | · | ·
CCN(CC)S(=O)(=O)c1cccc(C(=O)c2c(C)cc3ccccn23)c1 | – | 15 | – | – | – | – | –
O=C(O)Cc1sc(-c2ccccc2Cl)nc1-c1ccccc1 | – | – | – | – | – | – | ·
COc1ccccc1NC(=O)Nc1ccc2c(c1)nc(C)n2C | – | – | – | – | – | – | ·
O=C(O)C1C2CCC(O2)C1C(=O)Nc1ccc(O)cc1 (stereo unspecified) | – | – | – | · | – | – | ·
Cc1cc(NC(=O)CSc2nc3ccsc3c(=O)n2Cc2ccccn2)n[nH]1 | · | 19.8 | – | – | – | · | –
CCOC(=O)COn1c(=O)c(-c2cc3ccccc3o2)[n+]([O-])c2ccccc21 | · | – | – | · | – | – | ·
CCNC(=S)N1CCN(CC)CC1 | – | – | – | – | – | – | ·
SMILES | S1P3 antagonist | RAM network inh | S1P4 antag | ROMK mod | S1P4 ag | KCC2 mod | RAM efflux-def | others
N#Cc1ccc(OCC(=O)n2cc(C(=O)c3cc(Cl)cc(Cl)c3O)cn2)cc1 | – | · | – | · | – | – | ·
CC(C)(C)NC(=O)C(c1ccccn1)N(C(=O)c1csnn1)C1CCCC1 (stereo unspecified) | – | · | – | · | – | – | ·
O=[N+]([O-])c1ccccc1N/N=C/c1c[nH]c2ccccc12 | · | – | – | · | – | – | ·
Cc1ccc(C(=O)c2ccccc2C(=O)OCC(=O)NCCc2ccc(Cl)cc2Cl)cc1 | – | 15.1 | – | – | – | – | –
Cc1cc(C(=O)N/N=C/c2c(C)nn(-c3ccccc3)c2C)c(C)o1 | – | · | – | · | – | – | ·
Cc1ccc(N(CCCCN2C(=O)c3ccccc3C2=O)C(=O)c2cccs2)cc1 | · | 11.8 | – | · | – | – | –
COc1ccc(C(=O)Nc2cc(OCc3ccccc3)c(Cl)cc2Cl)cc1 | · | 15 | – | · | – | · | –
O=C(CSc1nnc(-c2c[nH]c3ccccc23)o1)c1ccc(-c2ccccc2)cc1 | – | – | – | · | – | – | ·
Cc1ccc(-c2cccc(C(=O)NCCc3ccccc3)n2)c2ccccc12 | – | 13.8 | – | – | – | – | –
Cc1cccc(Oc2cc(NC(=O)c3ccccc3)cc([N+](=O)[O-])c2)c1 | · | 13 | – | – | – | – | –
Cc1ccc(NC(=O)CNC(=O)c2cccs2)cc1S(=O)(=O)Nc1ccc(Cl)cc1 | – | 11.9 | – | – | – | – | –
O=C(N/N=C/c1c(O)n(-c2ccccc2Cl)c(=O)c2ccccc12)C1COc2ccccc2O1 (stereo unspecified) | – | – | – | · | – | – | ·
O=C(c1cnc(-c2ccc(Cl)cc2)s1)c1ccc(Cl)cc1Cl | · | 15 | – | · | – | – | –
O=C(O)c1cccc(CSc2n[nH]c(-c3ccc(Cl)cc3Cl)n2)c1 | – | – | – | – | – | – | ·
COc1cccc(NC(=O)COC(=O)CC(NC(N)=O)c2ccc(Cl)cc2)c1 (stereo unspecified) | – | · | – | · | – | – | ·
CC(=O)Oc1cccc(N2C(=O)c3ccc(C(=O)Nc4c[nH]c(=O)[nH]c4=O)cc3C2=O)c1 | – | 12 | – | – | – | – | –
COc1ccc2[nH]c(C(=O)O)c(NS(=O)(=O)c3ccc(OC)c(OC)c3)c2c1 | – | – | – | – | – | · | ·
C=CCOC(=O)C1=C(C)NC(SCC)=C(C#N)C1c1ccc(Cl)cc1 (stereo unspecified) | · | 13 | – | · | – | – | –
NS(=O)(=O)c1ccc(CCNC(=O)/C=C/c2ccccc2[N+](=O)[O-])cc1 | – | – | – | – | – | – | ·

Screening data as filed in PubChem.
